Many of the other results were omitted from the sample, so hits are more common in it than they were.
KDM5B inh: inhibitors of human KDM5B histone demethylase; Q9UGL1; KDM5B demethylase, FDH-coupled NADH fluorescence (FDH is formaldehyde dehydrogenase); Potency, µM (series often up to 57.7 µM), hits mostly inhibitors; 220,000 tested, 2.6% active; AID 1347165; active = well fitted inhibition curve with a large enough effect; note: nearly all actives have a fitted effect of over 70% in size
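Compound dilutions met 200 nM (final) KDM5BΔAP for 10 min at room temperature before substrate addition. The substrate mix held 12.5 µM H3K4me3 with cofactors 25 µM α-ketoglutarate and 50 µM Fe²⁺. NADH signal gain over 30 min defined activity.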
Numbers stand for hits; - = inactive.

SMILES | KDM5B inh
COc1ncc(-c2ccc3ncn(-c4ccc(F)cc4F)c(=O)c3n2)cn1 | 40µM
COc1ccc(-c2cc(N3CCN(C(=O)c4ccc(N(C)C)cc4)CC3)n[nH]2)cc1 | -
O=C1C(C2=CCCCC2)CCCC1C1=CCCCC1 (centres undefined) | -
CCN(CC)CCNC(=O)Cc1n[nH]c(=O)c2ccccc12 | -
COc1ccccc1CN1CCN(C(=O)CC2CCOCC2)CC1 | -
O=C(Nc1nn(Cc2ccccc2)c2cccc(N3CCOCC3)c12)c1ccncc1 | -
COc1ccc(C=O)cc1COc1ccc2c(c1)CCC2 | -
CN(C)c1nc(CNC(=O)c2cc(S(N)(=O)=O)ccc2F)cs1 | -
CN(C)C(=O)c1ccc2nccn2c1 | 126µM
CNC(=O)[C@@H]1C[C@H](n2cc(CNC(=O)Nc3ccc(F)cc3F)nn2)CN1 | -
CN(C)[C@H]1CCCCN(C(=O)c2cccc(-c3cccc(F)c3)c2)C1 | -
COc1cc(-c2ccnc3nc(Cc4cc(F)cc(F)c4)nn23)cc(OC)c1OC | 15.8µM
CCn1ccc2oc(C)c(C(=O)N3CCN(c4ccc(F)cc4)CC3)c2c1=O | -
OC[C@@H]1O[C@H](CNCc2cccc(Cl)c2)[C@H](N2CCOCC2)[C@@H]1O | -
CNc1ncncc1-c1nc(-c2ccccc2)no1 | 28µM
COc1cc(CNC(=O)[C@@H]2C[C@H](c3ccc(F)cc3)N(Cc3csc(C)n3)C2)cc(OC)c1 | -
CCOC(=O)C(NC(=O)Cc1coc2c(C)c(C)ccc12)C(=O)OCC | -
CCC(C)(CC(=O)O)Cc1nc2ccccc2s1 (centres undefined) | -
COc1cccc(-c2noc(-c3ccc(-c4ccc(O)cc4)nc3)n2)c1OC | -
Cc1cccc(Cn2c(Sc3ncccn3)nc3c2c(=O)[nH]c(=O)n3C)c1 | -
COc1ccc(-c2nc3cnccc3o2)cc1NC(=O)c1cccnc1 | -
CC(=O)Nc1ccc(NC(=O)c2c(C)oc3ccn(Cc4ccc(F)cc4)c(=O)c23)cc1 | 28µM
CC(C)CC(=O)NCC(=O)N1CCN(c2ccccn2)CC1 | 25.1µM
O=C(Cn1c(SCC(=O)Nc2ccc(F)cc2)nc2ccccc21)NCc1ccc(Cl)cc1 | -
Cn1cc2c3c(cccc31)CN(C(=O)c1ccccc1F)CC2 | -
SMILES | KDM5B inh
O=C(c1ccc(Cl)cc1)N1CC2(CCN(Cc3ccncc3)C2)OCc2ccccc21 (centres undefined) | 40µM
COc1ccccc1Nc1ncc2c(n1)CN(C(=O)c1ccccc1)CCN2 | -
CCCN1C(SCC(=O)N2CCC(C)CC2)=NS(=O)(=O)c2ccccc21 | -
O=C(c1ccncc1)N1CC(Oc2ccccc2-c2nc(-c3cnccn3)no2)C1 | -
CC(=O)Nc1cccc(-c2ccc3ncn(-c4ccc(F)cc4F)c(=O)c3n2)c1 | -
Cc1noc(C)c1-c1cc2cc(CN3CCN(C)CC3)oc2c(NC2CCN(C)CC2)n1 | -
CC1CCN([C@@H]2[C@H](O)[C@H](CO)O[C@@H]2CNC(=O)Nc2cccc(Cl)c2)CC1 | -
CC1N(O)C(C)(C)C(c2ccc(Cl)cc2)=[N+]1[O-] (centres undefined) | -
CC(C)NC(=O)c1cc(-c2ccccc2F)cc2c1OCCN2Cc1cccnc1 | 22.4µM
COc1cccc(CNC(=O)c2c[nH]c3ncccc23)c1 | -
Cc1ccccc1-c1ncc2c(n1)OCCN(c1ccccc1)C2=O | -
COc1ccc(C(=O)N2CCCN(c3cc(-c4ccc(Br)cc4)[nH]n3)CC2)cc1F | -
O=C(NCCc1cccc2cccnc12)c1cc(-c2ccccn2)nc2ccccc12 | -
O=C1CN(c2nc(-c3ccsc3)nc3ccccc23)CCN1 | -
O=C(Nc1ccc2oc(-c3ccccc3F)nc2c1)c1ccc(Cl)cc1 | -
O=C(c1ccccc1)N1CCc2nc(-c3ccccc3)nc(-c3ccc(Cl)cc3)c2C1 | -
CCOc1ccccc1CNC(=O)c1noc(-c2ccc3c(c2)OCO3)n1 | 32µM
CC(C)NC(=O)c1ccc2nccn2c1 | 141µM
Cc1nn(-c2nc3c(c(=O)n(Cc4ccccc4Cl)c(=O)n3C)n2C(C)C)c(C)c1C | -
O=C1Nc2ccc(-c3ccc4c(c3)OCO4)cc2C(=O)N2CCN(C(=O)c3cccs3)C[C@@H]12 | 28.2µM
Cc1ccc(-c2cc(C(=O)NCCc3ccccc3)c3ccccc3n2)cc1 | -
CC1(C)CC(NC(=O)c2cc(C3CC3)nc3ccccc23)CC(C)(C)N1 | -
CC(C)(C)C(=O)NCc1ccc(-c2csc(NC3CC3)n2)s1 | -
C=CCO[C@@H]1CCN2C(=O)c3cc(-c4ccc(OC)cc4)ccc3NC(=O)[C@H]12 | 35µM
Cc1ccc2oc(C(=O)NCCCOC3CCCCC3)cc(=O)c2c1 | -
SMILES | KDM5B inh
O=C(c1cc(C2CC2)nc2onc(C3CCNCC3)c12)N1CCCCC1 | -
CCOc1ccc(C(=O)N2CCC3(CC2)N=C(c2ccc(Cl)cc2)NO3)cc1 | 28µM
Cc1ccc(-c2cc3c(=O)n(CCNC(=O)c4cc(F)ccc4F)ccn3n2)c(C)c1 | -
COC(=O)N1CCC2(C1)N=C(c1ccncc1)C(=O)N2 (centres undefined) | -
Cc1ccc(NC(=O)c2n[nH]c(=O)c3ccccc23)cc1S(=O)(=O)N1CCCCC1 | -
CC(C)CN(CC(=O)NC(N)=O)C1CC1 | -
O=C(NC1CCN(c2cc(-c3ccc(F)cc3)[nH]n2)C1)c1c[nH]c2ccccc12 (centres undefined) | 14µM
Cn1cnc2c1c(=O)n(CCCSCc1ccc(Cl)cc1Cl)c(=O)n2C | -
Cc1ccc(C(=O)NC2CCN(c3nc4ncccc4o3)CC2)cc1 | 35µM
CC(C)NC(=O)c1cc(C(C)(C)C)c2cccn2n1 | -
CCCCCCn1c(NC)nc2c1c(=O)n(C)c(=O)n2C | -
Cc1ccc(C(=O)NCc2cccnc2N(C)C2CCCCC2)cn1 | -
CC(C)CC1NC(=O)N(Cc2cc(F)cc3cccnc23)C1=O (centres undefined) | -
COc1ccc(Cl)cc1-c1ncc2c(n1)OCCN(c1ccccc1)C2=O | 28.2µM
c1ccc(-c2c3c(ccc4ccccc43)[o+]c3ccc4ccccc4c23)cc1 | -
Clc1ccc(NC2(c3nnnn3-c3ccccc3)CCCCC2)cc1 | -
CCc1cc(CC)n(-c2nc3c(c(=O)n(CCN4CCCCC4)c(=O)n3C)n2CC)n1 | -
CCCOC(=O)c1ccc(NC(=O)CC(C)(C(=O)O)c2ccccc2)cc1 (centres undefined) | -
CCCNc1c(NC(=O)COc2ccccc2C)c(=O)oc2ccccc12 | -
O=C(O)c1ccc(CN2CC(COc3ccccc3)C3(C2)CN(c2ccccc2)C3)cc1 (centres undefined) | -
CN(C)N1C(=O)CC(c2cccc(Cl)c2Cl)C2=C1CC(C)(C)CC2=O (centres undefined) | -
O=c1[nH]c2ccc(Br)cc2c(-c2ccccc2)c1CN1CCCCC1 | -
Cc1nc(-c2ccc(F)cc2)sc1C(=O)NC1C=CS(=O)(=O)C1 (centres undefined) | -
CN(C)c1ccc(C(=O)N2CC[C@@H](CC(=O)O)[C@@H](CCN3CCN(c4cccc(C(F)(F)F)c4)CC3)C2)cc1 | -
CCC(=O)N(C1CCOCC1)C1CCN(S(=O)(=O)c2ccc(F)c(Cl)c2)CC1 | -
O=C(Nc1ccc2c(N3CCCC3)ncnc2c1)c1ccccc1Cl | -
N#CCc1ccc(NC(=O)CNc2cccc(Br)c2)cc1 | -
O=C(CSc1nnc2ccccn12)N1CCN(C(c2ccccc2)c2ccccc2)CC1 | -

Compound activity deposited in PubChem BioAssay by National Center for Advancing Translational Sciences (NCATS).
